Bioassay records (PubChem)
Vif-APOBEC3G blk: qHTS for Inhibitors of Vif-A3G Interactions: qHTS. AID 602310, 2012. Potency, µM (top dose mostly 46.1 µM), inactives show at the top dose activity, negative = active, most hits filed as inhibitors. 410,000 compounds, 0.076% hits. HeLa A3G-eYFP + Vif (tagged APOBEC3G with the HIV-1 protein that degrades it), YFP fluorescence, overnight; also: potency is read from the fitted curve at half-maximal effect; % is scaled to controls: 0 for no effect and ±100 for the full control effect; nearly all actives have a fitted effect of over 60% in size
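HeLa cells stably expressing Vif and C-terminally eYFP-tagged A3G, seeded overnight at 37 deg C, then exposed to compound by pintool overnight at 37 deg C. Rise in yellow fluorescence (Ex 488/Em 500-530, Acumen) marks blocked Vif-driven A3G degradation.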
VDR inh: Inhibitors of the vitamin D receptor (VDR): qHTS; VDR-SRC2-3 peptide fluorescence polarization, 2 h; Vitamin D3 receptor (Homo sapiens), P11473; Potency, µM, without a hit: max response, negative = inhibition, most hits filed as inhibitors; AID 504847, 2011; 400,000 compounds, 0.93% hits; also: potency is read from the fitted curve at half-maximal effect; % is scaled to controls: 0 for no effect and ±100 for the full control effect
Target sequence (P11473 whole entry, looked up): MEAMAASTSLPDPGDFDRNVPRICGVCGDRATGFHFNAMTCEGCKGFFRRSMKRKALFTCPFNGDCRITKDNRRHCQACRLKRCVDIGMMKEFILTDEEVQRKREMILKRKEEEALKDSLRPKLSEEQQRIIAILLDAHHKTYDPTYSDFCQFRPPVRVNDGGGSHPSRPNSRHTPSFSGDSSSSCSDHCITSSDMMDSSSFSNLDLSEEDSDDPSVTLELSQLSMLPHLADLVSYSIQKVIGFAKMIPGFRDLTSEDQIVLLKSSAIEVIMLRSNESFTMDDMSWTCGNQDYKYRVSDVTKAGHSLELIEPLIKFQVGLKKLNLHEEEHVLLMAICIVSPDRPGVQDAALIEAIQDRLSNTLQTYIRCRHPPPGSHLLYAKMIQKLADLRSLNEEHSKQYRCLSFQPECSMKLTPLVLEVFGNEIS
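Compounds are added to VDR with labelled SRC2-3 coactivator peptide and held 2 h at room temperature. Inhibition of the VDR–peptide interaction is then read as a change in fluorescence polarization.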
TSHR antag: Antagonists of the Thyroid Stimulating Hormone Receptor: HTS campaign | 330,000 compounds, 0.2% hits | TSHR-expressing cells, TSH-stimulated cAMP HTRF, 2 h; active compounds read low | AID 504810, 2011 | Thyrotropin receptor (Homo sapiens), P16473 | activity change, negative = inhibition, % at 11.5 µM;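 active = activity change below a set negative limit, meaning inhibition stronger than a set level, cut at about -70% in these data; inconclusive = activity change between two set negative limits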; also: % is scaled to controls: 0 for no effect and ±100 for the full control effect
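Read-out is FRET at 665 nm (cryptate excitation 337 nm) from a cryptate-tagged anti-cAMP antibody, competed by cell cAMP against cAMP-d2. Compounds are tested on freshly harvested TSHR cells challenged with 4nM TSH (EC80) for 2 hours at 37 deg C.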
Vif-A3F inh: qHTS for Inhibitors of Vif-A3F Interactions: qHTS. AID 602313, 2012. 390,000 compounds, 0.2% hits. HeLa A3F-eYFP + Vif (tagged APOBEC3F with the HIV-1 protein that degrades it), YFP fluorescence increase. Potency, µM (highest dose often 46.1 µM), inactives show at the top dose activity, negative = active; also: potency is read from the fitted curve at half-maximal effect; % of control where 0% means no effect; nearly all actives have a fitted effect of over 65% in size
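Fluorescence increase (Ex 488/Em 500-530) after overnight compound treatment at 37 deg C flags inhibition of Vif-driven A3F-eYFP loss in stable HeLa A3F-eYFP/Vif cells seeded overnight beforehand.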
PLK1 PBD inh: qHTS for Inhibitors of PLK1-PDB (polo-like kinase 1 - polo-box domain): Primary Screen; Potency, µM, without a hit: max response, negative = inhibition, usual class: inhibitors; 360,000 compounds, 2.8% hits; Plk1 PBD binding of FITC phosphopeptide, fluorescence polarization; Serine/threonine-protein kinase PLK1 (Homo sapiens), P53350; also: potency is read from the fitted curve at half-maximal effect; series mostly up to about 57 µM; % is scaled to controls: 0 for no effect and ±100 for the full control effect; nearly all actives have a fitted effect of over 65% in size
* marks the source's active call; other numbers are inactive results; ? = inconclusive; nt = no result given. This is a sample that favours compounds with a hit; in the whole collection about 3.1% have one here. Unless noted, calls follow the shape of the dose curve; as a rule, active = well fitted curve in the direction sought with a large enough effect; inconclusive = small, poorly fitted or top-dose-only effect, or another doubt; inactive = no such curve, though single readings can be large; an effect the other way counts as inactive or inconclusive.

SMILES	Vif-APOBEC3G blk	VDR inh	TSHR antag	Vif-A3F inh	PLK1 PBD inh
COC(=O)c1sccc1NC(=O)/C=C/C(=O)O	0%	3%	-9	0%	-15%
Cc1noc(C)c1CSc1nnc(-c2ccccc2)n1Cc1ccco1	2%	-21%	2	-10%	-11%
COc1ccc(CNc2nc(NCc3ccc(OC)cc3)c3ncn(C4CCCCC4)c3n2)cc1	nt	-15%	nt	nt	nt
O=C(Nc1ccc(-c2nc3ncccc3o2)cc1)c1ccco1	0%	?	-7	-3%	11µM*
COc1ccc2c(C)cc(C)nc2n1	-4%	2%	-7	1%	-3%
C=C1CCN(C(Cc2ccccc2)C(=O)O)S(=O)(=O)c2ccccc21 (configuration not stated)	4%	?	nt	nt	nt
OC(CCc1cccc(Cl)c1)c1cccs1 (configuration not stated)	-3%	?	-7	-13%	21µM*
COc1ccc2c(c1)O[C@@H](c1ccc3c(c1)OCO3)[C@H](OC(=O)NCc1ccc3c(c1)OCO3)C2=O	nt	6%	nt	nt	nt
COc1ccccc1-c1c(C)nn2c(N3CCN(c4ccccc4OC)CC3)cc(C)nc12	-1%	-24%	-4	-3%	21µM*
COc1ccc(NC(=O)CS(=O)(=O)c2cccc(Cl)c2)cc1	1%	?	13	5%	21µM*
COc1ccc(-c2cc(=O)oc3cc(OCC(=O)Nc4ccccn4)ccc23)cc1	0%	?	2	2%	3µM*
C/C(=N/NC(=O)CSc1nc2ccccc2s1)c1ccncc1	0%	-3%	-8	-2%	-19%
CC(Cc1c[nH]c2ccccc12)NC(N)=O (configuration not stated)	0%	2%	10	6%	-8%
N#CCCN1CCN(C(CNS(=O)(=O)c2ccc(Cl)cc2)c2ccccc2)CC1 (configuration not stated)	-1%	-3%	-5	nt	-5%
CN1CCN(C2=C(Cl)C(=O)c3ccccc3C2=O)CC1	?	50µM*	nt	?	9.5µM*
C/C(=N\NC(=O)c1csc(C)c1C)c1ccc(Cl)s1	4%	-16%	30	-4%	24µM*
CCn1c(=O)c([N+](=O)[O-])c(Cl)c2ccccc21	?	?	-79*	7%	2.4µM*
O=C(/C(=C/c1cccnc1)n1ccnc1)c1ccc(Cl)cc1Cl	1%	50µM*	-6	2%	?
CC1=CC(=O)C=C(C)C1=NOC(=O)/C=C\c1ccccc1	-2%	2%	0	-16%	1.3µM*
C(=Nc1ccc2ccccc2n1)c1ccccn1	1%	nt	nt	nt	nt
Nc1nnc(SCCOc2cccc(Br)c2)s1	0%	18%	-32	-21%	-15%
NS(=O)(=O)c1cccc(Nc2nc3ccccc3nc2NS(=O)(=O)c2ccc(Cl)cc2)c1	-17%	13%	-36	6%	17µM*
COc1ccccc1-c1nnc(SCC(=O)Nc2oc(C)c3c(C)n[nH]c(=O)c23)n1C	0%	-3%	14	2%	-13%
COc1ccc(N2CCN(C(=O)C(CC(C)C)NS(=O)(=O)c3ccc4nc(C)sc4c3)CC2)cc1 (configuration not stated)	2%	-11%	nt	6%	nt
CCN(Cc1ccncc1)Cc1c(O)ccc2ccccc12	2%	-26%	3	-19%	2.7µM*
SMILES	Vif-APOBEC3G blk	VDR inh	TSHR antag	Vif-A3F inh	PLK1 PBD inh
COc1ccc(NC(=O)CCc2nnc3ccc(N4CCC5(CC4)OCCO5)nn23)cc1	5%	-19%	16	3%	-18%
CCCC/C=C/[C@H](c1ccccc1)[C@H](CO)Cc1ccc([N+](=O)[O-])cc1	-9%	-14%	nt	nt	nt
Nc1ncnc2c1ncn2[C@H]1O[C@@H](CSCC[C@@H](N)C(=O)O)[C@H](O)[C@@H]1O	nt	1%	nt	nt	nt
O=C(O)Cn1c2c(c3ccccc31)CSc1ccc(Cl)cc1-2	-4%	?	-3	-2%	13µM*
CCC(C)c1cc([N+](=O)[O-])cc([N+](=O)[O-])c1OC(C)=O (configuration not stated)	nt	-6%	nt	nt	nt
O=C(O)c1ccc(-n2cccc2/C=C2/SC(=O)N(CC(=O)N3CCCC3)C2=O)cc1	1%	8%	-16	0%	19µM*
COCCCNC(=O)c1cc2n(n1)CCCN(Cc1ccc(C)cc1)C2=O	3%	-3%	nt	3%	nt
O=C(/C=C/c1ccc(Cl)cc1)NC(=S)Nc1ccc(N2CCOCC2)c(Cl)c1	0%	-7%	-6	?	19µM*
N#CC1=C(N)NC(=S)C(C(N)=O)C1c1ccc([N+](=O)[O-])cc1 (configuration not stated)	3%	79µM*	-3	-2%	27µM*
O=C1C2C3C=CC(C3=C(c3ccccc3)c3ccccc3)C2C(=O)N1Cc1ccccc1 (configuration not stated)	-1%	-5%	-9	4%	67µM*
N#CC1=C(S)N(c2ccccc2)C(c2ccc(-c3cccc(Cl)c3)o2)NC1=O (configuration not stated)	-6%	?	-1	7.1µM*	24µM*
CCC1C(=O)N=C(SCC(=O)Nc2ccc(Br)cn2)NC1=O (configuration not stated)	1%	?	-7	-27%	27µM*
O=C(N/N=C/c1ccccc1OC(=O)c1ccc2c(c1)OCO2)c1cccc(F)c1	0%	-16%	-10	-8%	-9%
O=C(NC(=S)Nc1cc(-c2nc3ccccc3[nH]2)ccc1Cl)c1ccc2c(c1)OCO2	-25%	-17%	-8	?	24µM*
N=C1S/C(=C\c2cccc3ccccc23)C(=O)N1c1ccc(F)cc1	?	9%	-5	?	-11%
C/C=C/C=C/C(=O)N1CC2(CC(c3cccc(NC(=O)CCCCC)c3)=NO2)C[C@H]1C(N)=O (some centres not stated)	-17%	79µM*	2	7%	-29%
CCN(C(=O)C(C)N1C(=O)/C(=C/c2ccco2)SC1=S)C1CCS(=O)(=O)C1 (configuration not stated)	0%	4%	-7	3%	19µM*
COC(=O)c1ccc(C2NC(=O)c3c(sc(C)c3C)N2)cc1 (configuration not stated)	0%	-10%	-5	-8%	27µM*
COC(=O)c1c(NC(=O)CN2CCC3(O)CCCCC3C2c2ccc(OC)cc2OC)sc(C)c1C (configuration not stated)	-5%	-17%	51	0%	21µM*
CCOc1ccc(-n2c(=O)c3c(C)c(C)sc3n(CC(=O)N3CCC(C)CC3)c2=O)cc1	nt	15%	nt	nt	nt
COCCn1c(=O)sc2ccccc2c1=O	4%	16µM*	9	9%	3µM*
COc1c(C=O)c(=O)[nH]c2c(OC)cccc12	nt	0%	nt	nt	nt
CCOc1ccc(C(=O)Nc2cc(-c3nc4ccccc4[nH]3)ccc2Cl)cc1[N+](=O)[O-]	13µM*	43%	3	-2%	0%
